{"source": "PubChem BioAssay AID630", "about": "(Emory University Molecular Libraries Screening Center, 2007)", "note": "In all, about 88,000 compounds went through this assay and about 260 (0.3%) were called active. The sample holds actives, similar compounds and a random draw of the others, so the mix is not that of the screen. Unmarked numbers belong to inactive results.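 How the source made its calls: active means compounds that reduce the energy-transfer binding signal between the protein and its labelled peptide by more than half; inactive means the rest.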", "data": [{"target": "Mothers against decapentaplegic homolog 3 (Homo sapiens) (UniProt P84022)", "sequence (P84022 whole entry, looked up)": "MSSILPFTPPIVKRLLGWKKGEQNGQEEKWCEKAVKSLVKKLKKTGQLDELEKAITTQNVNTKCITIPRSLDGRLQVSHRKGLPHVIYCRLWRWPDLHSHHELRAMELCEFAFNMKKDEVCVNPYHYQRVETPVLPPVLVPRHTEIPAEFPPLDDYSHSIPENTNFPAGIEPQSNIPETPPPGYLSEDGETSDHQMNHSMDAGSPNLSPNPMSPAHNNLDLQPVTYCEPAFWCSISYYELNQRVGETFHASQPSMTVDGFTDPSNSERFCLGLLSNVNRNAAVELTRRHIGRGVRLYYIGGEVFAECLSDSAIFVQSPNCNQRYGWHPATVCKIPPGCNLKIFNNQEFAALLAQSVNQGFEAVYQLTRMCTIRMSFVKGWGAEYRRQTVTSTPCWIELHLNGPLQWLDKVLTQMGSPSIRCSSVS", "test": "Smad3/FoxH1 peptide binding inhibitors, primary screen, biochemical, TR-FRET (AID 630);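 further: 0% = Smad3 plus labelled peptide maximal FRET and 100% = peptide-only background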", "settings": "TR-FRET Smad3/Dy647-FoxH1 peptide binding, europium anti-His; at 25 µM; active compounds read high", "values": [{"smiles": "Cc1nn(-c2ncc(C(F)(F)F)cc2Cl)c(=O)n1-c1ccccc1", "inhibition": "9.91%"}, {"smiles": "O=C1CSC(c2ccc(Cl)cc2)N1", "note": "(centres undefined)", "inhibition": "13.1%"}, {"smiles": "Cc1ccc(-c2cc(C(=O)NCC3CCCO3)c3ccccc3n2)o1", "note": "(centres undefined)", "inhibition": "0.54%"}, {"smiles": "Cc1ccccc1CSCCNC(=O)c1ccc(Cl)c(S(=O)(=O)N2CCOCC2)c1", "inhibition": "4.77%"}, {"smiles": "Cn1cc(S(=O)(=O)N2CCN(c3ccc(F)cc3)CC2)c(=O)n(C)c1=O", "inhibition": "-0.19%"}, {"smiles": "CC(C)(C)C(=O)c1cnc(Nc2ccccc2)s1", "inhibition": "-2.94%"}, {"smiles": "COc1ccc(S(=O)(=O)N/N=C\\c2ccc(OC)c(COc3ccc(C)cc3[N+](=O)[O-])c2)cc1", "inhibition": "-3.11%"}, {"smiles": "CCOCCCNC(=O)C(NC(=O)CNC(=O)c1ccccc1)c1ccc(C)cc1", "note": "(centres undefined)", "inhibition": "-6.68%"}, {"smiles": "CCN(CC)Cc1cc(C(C)=O)ccc1O", "inhibition": "-9.81%"}, {"smiles": "COc1ccc(C2=NO[C@@H]3C(=O)N(Cc4ccccc4)C(=O)[C@H]23)cc1OC", "inhibition": "4.9%"}, {"smiles": "COc1ccc(C(=O)CN2C(=O)NC(C)(c3ccc(C)cc3)C2=O)cc1OC", "note": "(centres undefined)", "inhibition": "0.23%"}, {"smiles": "O=C(c1ccc(O)cc1)c1ccc(C(=O)O)c(C(=O)O)c1", "inhibition": "-7.32%"}, {"smiles": "COc1ccc(NC(=O)C(CC(C)C)NS(=O)(=O)c2ccc3c(c2)CCN3C(C)=O)cc1OC", "note": "(centres undefined)", "inhibition": "2.09%"}, {"smiles": "Clc1ccc(C2=CSC3=Nc4cccc5cccc(c45)N23)cc1", "inhibition": "19.6%"}, {"smiles": "Cc1cc(N/C=C\\C(=O)c2ccc(Cl)c(Cl)c2)no1", "inhibition": "-20.1%"}, {"smiles": "CS(=O)(=O)c1ccc(/C=N/NC(N)=S)cc1", "inhibition": "20.2%"}, {"smiles": "O=C(c1cc2sccc2n1Cc1ccc(F)cc1)N1CCc2ccccc21", "inhibition": "4.44%"}, {"smiles": "c1ccc2c(-c3nn4nnnc4c4ccccc34)cccc2c1", "inhibition": "1.52%"}, {"smiles": "COC(=O)c1ccc(NC(=O)c2ccco2)cc1", "inhibition": "66.7% [fluorescence artefact?] (active)"}, {"smiles": "Cc1cc(S(=O)(=O)NC2CCCCC2)ccc1OCC(=O)NCc1cccnc1", "inhibition": "8.87%"}, {"smiles": "CCc1cccc(C)c1N(C(=O)Cn1c(CO)nc2ccccc21)C(C)COC", "note": "(centres undefined)", "inhibition": "-3.83%"}, {"smiles": "CCOc1ccc(CN(Cc2ccco2)S(=O)(=O)c2ccc(-n3cnnn3)c(OC)c2)cc1", "inhibition": "-8.78%"}, {"smiles": "Cc1cc2nc(SCCN3CCOCC3)[nH]c2cc1C", "inhibition": "2.4%"}, {"smiles": "N#C/C(=C\\c1ccccc1)c1n[nH]c(Cn2cncn2)n1", "inhibition": "8.55%"}, {"smiles": "CC(=O)Nc1ccc(OCC(O)CN2CCN(c3ccccc3Cl)CC2)cc1", "note": "(centres undefined)", "inhibition": "4.39%"}, {"smiles": "COC(=O)c1ccc(NC(=O)C23CC4CC(C2)CC(n2cnc(Cl)n2)(C4)C3)cc1", "inhibition": "4.51%"}, {"smiles": "O=C(O)[C@@H]1CS[C@]2(CCCN(Cc3ccccc3)C2)N1", "inhibition": "7.7%"}, {"smiles": "Cc1cccc(NC(=O)/C(=C\\c2ccco2)NC(=O)c2ccccc2)c1", "inhibition": "-5.56%"}, {"smiles": "CC1(C)CC(=O)C=C(N2CCCC2)C1", "inhibition": "-13.5%"}, {"smiles": "COc1ccc(CN(CC(=O)NC2CCCC2)C(=O)CCC(=O)Nc2cc(C)on2)cc1", "inhibition": "-0.48%"}, {"smiles": "COc1ccc(-c2nn(-c3ccccc3)cc2C(=O)Nc2nccs2)cc1OC", "inhibition": "-5%"}, {"smiles": "Cc1cccc(NC(=O)CSc2nc3c(c(=O)[nH]2)CCCC3)c1C", "inhibition": "5.9%"}, {"smiles": "O=C(Cc1c(O)c2ccccc2[nH]c1=O)NCc1ccccc1", "inhibition": "7.06%"}, {"smiles": "CCc1c(O)cc2n(c1=O)-c1ccccc1C2(C)C", "inhibition": "7.56%"}, {"smiles": "Cc1cc(SCC(=O)c2ccccc2)nc(SCC(=O)c2ccccc2)n1", "inhibition": "-1.72%"}, {"smiles": "COc1cc(N2CCCC2)c(OC)cc1/C=C(/C#N)c1cccc(Br)c1", "inhibition": "0.41%"}, {"smiles": "Cc1cc(C)cc(N(CC(=O)N2CC=C(c3ccccc3)CC2)S(=O)(=O)c2c(C)noc2C)c1", "inhibition": "-9.86%"}, {"smiles": "CCN1C(=O)C(CC(=O)Nc2cc(C)ccc2C)SC1=Nc1ccc(S(N)(=O)=O)cc1", "note": "(centres undefined)", "inhibition": "-12.6%"}, {"smiles": "C=CCC(NCc1ccco1)c1ccc(OC)cc1", "note": "(centres undefined)", "inhibition": "2.67%"}, {"smiles": "CC1(CC(=O)O)O[C@@H]2CCCCC[C@H]2O1", "note": "(tested in a mixture with another compound)", "inhibition": "14%"}, {"smiles": "O=C(N/N=C/c1ccc(O)cc1)/C(=C/c1ccc([N+](=O)[O-])cc1)NC(=O)c1ccccc1", "inhibition": "-3.81%"}, {"smiles": "FC(F)(F)c1ccc2nnc(-c3c(Cl)cccc3Cl)n2c1", "inhibition": "-1.74%"}, {"smiles": "Cc1cccc(C(=O)O)c1C[C@@H]1NCC[C@@H]2c3ccccc3N[C@@H]12", "inhibition": "8.15%"}, {"smiles": "CC(C)Nc1ncnc2c1nnn2Cc1ccccc1", "inhibition": "-8.78%"}, {"smiles": "Cc1ccc(CS(=O)(=O)CCC(=O)NC2CC2)cc1", "inhibition": "6.21%"}, {"smiles": "COc1ccc(C(C#N)Nc2ccccc2C)cc1", "note": "(centres undefined)", "inhibition": "-2.51%"}, {"smiles": "CCC1CCCCN1CCCNC(=O)C1CCC(Cn2c(=O)[nH]c3ccccc3c2=O)CC1", "note": "(centres undefined)", "inhibition": "14.2%"}, {"smiles": "Cn1ncc2c(Nc3cccc4ccccc34)ncnc21", "inhibition": "2.63%"}, {"smiles": "CCOc1ccc(C(O)Cc2nc3ccccc3n2C)cc1", "note": "(centres undefined)", "inhibition": "3.1%"}, {"smiles": "COC(=O)c1ccccc1Sc1c(/C=N/OCc2ccc(Cl)cc2)c(C(F)(F)F)nn1C", "inhibition": "1.08%"}, {"smiles": "COc1cc(OC)c(-n2c(C)cc(C=O)c2C)cc1Cl", "inhibition": "2.99%"}, {"smiles": "COC(=O)C1=C(C(=O)c2ccc(C)cc2)C(c2ccccc2)n2nnnc2N1", "note": "(centres undefined)", "inhibition": "-4.2%"}, {"smiles": "O=C(c1cccc(N2CCCC2=O)c1)N1CCOCC1", "inhibition": "-6%"}, {"smiles": "Cc1c(O)c(Br)c(C)c(O)c1Br", "note": "(tested in a mixture with another compound)", "inhibition": "94% (active)"}, {"smiles": "COc1ccc(NC(=S)N2N=CCC2c2ccccc2)cc1", "note": "(centres undefined)", "inhibition": "-1.54%"}, {"smiles": "COc1ccc(S(=O)(=O)N2CCOCC2)c(C)c1C", "inhibition": "15.3%"}, {"smiles": "C[C@@]12CC[C@H]3c4ccc(O)cc4CC[C@@H]3[C@H]1CC[C@H]2OC(=O)CCC1CCCC1", "inhibition": "39.6%"}, {"smiles": "CCCNC(=O)N1CCN(C(=O)NCCC)CC1", "inhibition": "0.05%"}, {"smiles": "Cc1ccnc(NC(=O)c2ccc(NC(=O)c3ccco3)cc2)c1", "inhibition": "8.59%"}, {"smiles": "COC(=O)C1=C(C)Nc2ncnn2C1c1cccnc1", "note": "(centres undefined)", "inhibition": "-10.7%"}, {"smiles": "CCOc1ccc(S(=O)(=O)NCC2CCCO2)cc1", "note": "(centres undefined)", "inhibition": "-12%"}, {"smiles": "COc1ccc(C(C)=O)cc1CN1C(=O)NC2(CCCCC2C)C1=O", "note": "(centres undefined)", "inhibition": "3.22%"}, {"smiles": "c1ccc(C(c2ccccc2)N2CCN(Cc3nnnn3C3CCCCC3)CC2)cc1", "inhibition": "-7.75%"}, {"smiles": "CC1CCN(C(=O)c2cc3nc(C4CC4)cc(C(F)(F)F)n3n2)CC1", "inhibition": "6.46%"}, {"smiles": "Cc1ccc(C2NC(=S)NC3=C2N2CCC3CC2)cc1", "note": "(centres undefined)", "inhibition": "2.12%"}, {"smiles": "CC(C)c1nc2oc3c(N4CCN(C)CC4)ncnc3c2c2c1CCC2", "inhibition": "51.1% (active)"}, {"smiles": "Cc1cccc(C)c1NC(=O)CSc1nnc(-c2ccccc2)n1Cc1ccc2c(c1)OCO2", "inhibition": "14.3%"}, {"smiles": "Cc1cc(C)c(S(=O)(=O)N2C=CC(C(F)(F)F)=NCC2)c(C)c1", "inhibition": "-6.95%"}, {"smiles": "CC(C)CNC(=S)NNC(=O)c1nn(C)cc1Cl", "inhibition": "3.44%"}, {"smiles": "CCOC(=O)C(C)n1cnc2sc(C)c(C)c2c1=O", "note": "(centres undefined)", "inhibition": "5.75%"}, {"smiles": "COc1ccc(C(=O)OCC(=O)NCC2CCCCC2)cc1S(=O)(=O)N1CCCc2ccccc21", "inhibition": "0.19%"}, {"smiles": "CC(C)(C)NC(=O)CN(Cc1cccs1)C(=O)CNS(=O)(=O)c1ccccc1", "inhibition": "-8.34%"}, {"smiles": "O=C(Nc1ccccc1C(=O)NCCCn1ccnc1)c1ccc(Cl)cc1Cl", "inhibition": "-0.02%"}, {"smiles": "O=C(CSCc1ccccc1)N1CCc2ccccc21", "inhibition": "-1.3%"}, {"smiles": "COc1ccc(-c2nc3ccccc3n2CCC(C)C)cc1OC", "inhibition": "-3.34%"}, {"smiles": "Cc1ccc(SC(=O)COc2ccc(C)c(C)c2)cc1", "inhibition": "-5.83%"}, {"smiles": "O=C(O)c1nn(-c2ccc(Cl)cc2)c2c1C(=O)c1ccccc1C2=O", "inhibition": "53.4% (active)"}, {"smiles": "O=C(c1ccco1)N1CCN(C(=O)C2CCCN(S(=O)(=O)c3cccc4nsnc34)C2)CC1", "note": "(centres undefined)", "inhibition": "-9.4%"}, {"smiles": "Cc1ccc(-c2cnc(NC(=O)CCC(=O)N(C)Cc3ccccc3)n2C)cc1", "inhibition": "8.43%"}, {"smiles": "Cc1ccc(NC(=O)CSCC(=O)N2CCOCC2)cc1", "inhibition": "8.2%"}, {"smiles": "Cn1cnc([N+](=O)[O-])c1Nc1ccccc1O", "inhibition": "-0.46%"}, {"smiles": "Cc1cc(Cl)c(S(=O)(=O)N(C)C)cc1OCC(N)=O", "inhibition": "-1.09%"}, {"smiles": "COc1cccc(-n2c(Cc3cc(=O)[nH]c(=O)[nH]3)nnc2SCC(=O)Nc2ccccc2)c1", "inhibition": "4.97%"}, {"smiles": "O=C(CSCc1ccc(Cl)cc1)N1CCCCC1", "inhibition": "-8.93%"}, {"smiles": "CCOC(=O)CN(Cc1ccc(OC)c(OC)c1)S(=O)(=O)c1ccc(OC)cc1", "inhibition": "3.33%"}, {"smiles": "CCn1c(SCC(=O)Nc2ccc(OC)c(OC)c2)nnc1-c1c[nH]c2ccccc12", "inhibition": "-6.68%"}, {"smiles": "Cc1ccc(-c2nc3ccccc3[nH]2)cc1N", "inhibition": "10.8%"}, {"smiles": "OC[C@@H]1O[C@H](n2cnc3c(SCc4ccccc4)ncnc32)[C@H](O)[C@H]1O", "inhibition": "4.63%"}, {"smiles": "CCCCN1C(=O)CC(N2CCOCC2)C1=O", "note": "(centres undefined)", "inhibition": "-0.67%"}, {"smiles": "O=C(Nc1ccc2c(c1)OCCO2)C(c1ccc(F)cc1)N1CCCCC1", "note": "(centres undefined)", "inhibition": "-0.28%"}, {"smiles": "Cc1ccc(-n2ccc(=O)c(C(=O)O)n2)cc1", "inhibition": "0.02%"}, {"smiles": "Cc1ccc(S(=O)(=O)N(C)C2(C)CCS(=O)(=O)C2)cc1", "note": "(centres undefined)", "inhibition": "-7.37%"}, {"smiles": "COC(=O)Nc1ccc(S(=O)(=O)N2CCN(CCN3C(=O)C4C5C=CC(C5)C4C3=O)CC2)cc1", "note": "(centres undefined)", "inhibition": "6.97%"}, {"smiles": "C=CCO/N=C(\\C)c1c(O)c(C)c(-c2ccccc2)n(-c2ccccc2)c1=O", "inhibition": "0.29%"}]}]}
